# Measured values taken from PubChem BioAssay AID463173 (ICCB-Longwood Screening Facility, Harvard Medical School, 2010).
# Hit rate of the full screen: of about 52,000 compounds, about 1,700 (3.3%) were called active. The sample as a whole holds a higher share of actives than the screen did. A number with no mark means an inactive call. No stated cut-off is given here; in the data, active means survival mostly below about 52% (no sharp cut-off); inactive means mostly above about 56%.
# Test system: Wild type
# Test: S. aureus survival, RN4220 and DeltatarO strains – OD600, teichoic acid synthesis inhibitors, primary screen (AID 463173)
# Conditions: S. aureus RN4220 wild type/DeltatarO growth, OD600, 18 h, active compounds read low, screened at 18.75 µg/mL (by protocol)
row,Structure (SMILES),survival
1,N#CSc1ccc2nc(N)sc2c1,93%
2,CC(C)c1ccc(C2c3c(-c4ccccc4O)n[nH]c3C(=O)N2Cc2ccncc2)cc1 (centres undefined),106%
3,O=C(Cc1cccc([N+](=O)[O-])c1)NCc1nc2cccnc2n1Cc1ccc(F)cc1,133%
4,O=S1(=O)c2ccccc2N(Cc2ccc(Cl)cc2)c2ccccc21,129%
5,COC(=O)c1c(NC(=O)c2c(OC)cccc2OC)sc2c1CCCC2,3% (active)
6,COc1ccc(OCC(=O)N(Cc2cccs2)c2ccc(OC)cc2)cc1,85%
7,Cc1cccc2c1N(Cc1ccccc1OCCC(C)C)C(=O)C2=O,25% (active)
8,Cc1nn2c(-c3ccccc3)cc(-c3ccccc3)nc2c1-c1ccc(Cl)cc1,86%
9,Cc1ccc2c(CNC3CCCC3)c(C(=O)O)n(Cc3ccc(F)cc3)c2c1,111%
10,CCCNC(=O)c1ccc2c(c1)ncn2-c1ccc(C)cc1C,59%
11,CCCOc1ccc(Nc2cc(C)nc(C)n2)cc1,82%
12,Cc1ccc(-c2n[nH]c3c2C(c2cccc(O)c2)N(c2ccc(C(=O)O)cc2)C3=O)cc1 (centres undefined),98%
13,Cc1cc(C)c(S(=O)(=O)NCCc2sc3nc(-c4ccc(F)cc4)nn3c2C)c(C)c1,63%
14,COc1ccc(N2CCN(C(c3ccccc3)c3nnc(-c4ccccc4Cl)o3)CC2)cc1 (centres undefined),22%
15,Cc1ccc(-c2nc3sc(CCNS(=O)(=O)c4cc(F)ccc4F)c(C)n3n2)cc1,-4% (active)
16,COc1ccc(-c2nc3ccccc3n2Cc2ccc(C(C)C)cc2)cc1,-8% (active)
17,Cc1ccc(CNC(=O)C2CCN(Cc3nc(-c4cccc(Br)c4)oc3C)CC2)cc1,75%
18,Cc1ccn2c(Nc3ccc4c(c3)OCCO4)c(-c3ccc(C)o3)nc2c1,75%
19,CCCN(C(=O)c1c(C)oc2ncnc(N3CCOCC3)c12)c1ccc(Cl)c(Cl)c1,74%
20,CC1=C(c2ccc(C(C)C)cc2)S(=O)(=O)N=C1N1CCC(C(=O)NCc2ccco2)CC1,63%
21,CSc1nc(Nc2ccc(F)cc2)cc(-c2ccccc2)n1,-2% (active)
22,COc1ccc(NC(=O)c2cn(-c3ccccc3)nc2-c2ccc(C)cc2)cc1,93%
23,Cc1cccc(Cn2cccc2CNS(=O)(=O)c2ccc(Br)cc2)c1,64%

row,Structure (SMILES),survival
1,Cc1nc2ccccc2c(=O)n1CC(C)C,106%
2,O=C(COCc1cc(-c2cccs2)on1)Nc1ccc(OC(F)(F)F)cc1,124%
3,CCCc1cc(=O)[nH]c(Nc2ccc(O)cc2C)n1,110%
4,CC(C)c1ccc(NS(=O)(=O)c2ccc3[nH]cc(C(=O)NC4CCCC4)c(=O)c3c2)cc1,7% (active)
5,O=c1sc2ccccc2n1CCc1ccccc1,108%
6,CCOc1ccc(NC(=O)CN2CCN(CC(=O)Nc3ccc(N(CC)CC)cc3)CC2)cc1,80%
7,CCCn1c(=O)c2sccc2n2c(CCCC(=O)N3CCN(c4ccc(OC)cc4)CC3)nnc12,99%
8,CC(C)c1ccc(NC(=O)c2ccc3oc(=O)c(S(=O)(=O)c4ccc(F)cc4)cc3c2)cc1,70%
9,COCCCN1C(=O)c2[nH]nc(-c3ccccc3O)c2C1c1ccc(OC)cc1 (centres undefined),85%
10,CCOc1ccc(NS(=O)(=O)c2ccc3[nH]cc(C(=O)NCc4ccccc4)c(=O)c3c2)cc1,74%
11,COc1ccccc1C(=O)Nc1ccc(-c2nc3ccccc3s2)c(C)c1,82%
12,COc1ccc(NC(=O)N(C(C)C)C2CCN(C(C)=O)CC2)c(OC)c1,-4% (active)
13,CCCCCNC(=O)c1ccc2c(c1)ncn2-c1cccc(C)c1,-3% (active)
14,COc1cccc(NC(=O)CC2C(=O)OCCN2Cc2ccccc2)c1 (centres undefined),161%
15,CC1CCCN(C(=O)Cn2ncc3c([nH]c4ccccc43)c2=O)C1 (centres undefined),81%
16,Cc1ccc(Cn2c(=O)n(Cc3ccco3)c(=O)c3sc4ccccc4c32)cc1,94%
17,O=C(CN1CCC(NC(=O)C2CCCCC2)CC1)Nc1cccc(F)c1,111%
18,CC(=O)Nc1ccc(NC(=O)CSc2nccn2Cc2ccc3c(c2)OCO3)cc1,72%
19,Cc1cc(C)c(-c2n[nH]c3c2C(c2ccccc2F)N(Cc2ccco2)C3=O)c(O)c1 (centres undefined),8% (active)
20,C#CCNc1c2c(nc3nnnn13)CCCC2,104%
21,COc1ccc(C)cc1NC(c1nnc(-c2ccccc2)o1)c1ccc(F)cc1Cl (centres undefined),3% (active)
22,COc1ccc(OC)c(C2c3c(-c4ccc(Br)cc4)n[nH]c3C(=O)N2c2ccc(Cl)cc2)c1 (centres undefined),77%
23,Cc1ccc(NC(=O)Cn2c(=O)ccc3cc(S(=O)(=O)N4CCCC4)ccc32)cc1N(C)C,0% (active)

row,Structure (SMILES),survival
1,CC(C)(C)c1ccc(C(=O)Nc2c(C(=O)c3ccc(F)cc3)oc3ccccc23)cc1,73%
2,O=C(NCCc1ccc(Cl)cc1)c1ccc(CS(=O)Cc2ccccc2Cl)o1 (centres undefined),62%
3,COc1ccc(OC)c(Nc2nc3ccccc3nc2-n2nc(C)cc2C)c1,10% (active)
4,COc1cccc(NC(=O)CSc2nccn2C2CCCC2)c1,73%
5,CCc1ccccc1NC(=O)Nc1cc(C(=O)NCc2ccc(OC)cc2)ccc1N1CCCC1,128%
6,CCn1cc2nc(SCc3cccc(OC)c3)n(Cc3ccc(Cl)cc3)c(=O)c2n1,10% (active)
7,Cc1cccc(-c2nc(CCNC(=O)COc3ccccc3)cs2)c1,73%
8,COc1ccc(C2CC(=O)c3cc(-c4nc(-c5cccc([N+](=O)[O-])c5)cs4)c(=O)n(-c4cc(C)cc(C)c4)c3C2)cc1 (centres undefined),80%
9,COc1ccccc1N1CCN(CC(O)COc2ccc(Cl)c(C)c2)CC1 (centres undefined),66%
10,Cc1cccc(NC(c2ccccc2C)c2ccc3ccc(C)nc3c2O)n1 (centres undefined),-3% (active)
11,Cc1ccc2nc(Cl)c3cc(C(=O)N(C)C4CCCCC4)sc3c2c1,35%
12,CCc1cccc(C)c1NC(=O)C(CC)Sc1nncn2c1cc1occc12 (centres undefined),78%
13,CC(C)=NNC(=O)c1nnn(-c2nonc2N)c1CN1CCOCC1,108%
14,O=C(CSc1ccc2ccccc2n1)Nc1nsc(-c2ccc(Cl)cc2)n1,68%
15,CCOc1ccc(Nc2nc(N)c(C(=O)c3ccccc3Cl)s2)cc1,-2% (active)
16,Cc1ccc(S(=O)(=O)N2Cc3ccccc3CC2C(=O)N(C)C)cc1 (centres undefined),102%
17,CCCSc1nnc2c(n1)OC(c1ccc(Br)s1)Nc1ccccc1-2 (centres undefined),88%
18,CCOC(=O)Cn1c(=O)n(CC2CCCO2)c2nc(-c3ccc(CC)cc3)nc(C(N)=O)c21 (centres undefined),81%
19,O=C(CN1CCC(n2cnc3cc(F)ccc32)CC1)Nc1ccccc1Br,108%
20,Cc1c(Cl)cccc1-n1c(SCC(=O)NCc2ccccc2)nc2n[nH]c(C)c2c1=N,134%
21,CCCCN(CCCC)CCNC(=O)c1cn(CC)c2ccc(S(=O)(=O)N3CCc4ccccc4C3)cc2c1=O,84%
22,COc1ccccc1CNC(=O)CCc1c(C)c2cc3c(C)c(C)oc3cc2oc1=O,114%
23,Cc1cccc(Nc2nc(-c3ccccc3)c3cc(C)ccc3n2)c1,11% (active)

row,Structure (SMILES),survival
1,Cc1ccc(CNC(=O)c2ccc3oc(=O)n(Cc4ccccc4)c3c2)cc1,57%
2,Cc1ccc(Sc2c(C)nn(C(=O)COc3ccccc3)c2C)cc1,9% (active)
3,COc1ccc(NC(=O)c2c(NCc3cccs3)sc3c2CCCC3)cc1,80%
4,Cc1cc(C)cc(NC(=O)CSc2nc3c(cnn3-c3ccc(F)cc3)c(=O)[nH]2)c1,65%
5,CCN(CC)CCNC(=O)c1[nH]c2ccccc2c1Sc1ccc(Cl)cc1,42%
6,O=C(Nc1cccc(C(=O)N2CCN(c3ccccc3F)CC2)c1)c1nsc2ccccc12,67%
7,CC(C)CCOc1ccccc1Cn1c(=O)sc2ccccc21,-1% (active)
8,Fc1ccc(Nc2nc3nonc3nc2Nc2cccc(C(F)(F)F)c2)cc1,-1% (active)
9,COc1ccc(-c2cc(C(=O)Oc3ccc(C)cc3)c3ccccc3n2)cc1,4% (active)
10,CCn1c(C(=O)NCc2ccc(OC)cc2)cc2sc(Cl)cc21,37%
11,CCOC(=O)c1cccc(NC(=O)N2CCC(CN3CCc4ccccc4C3)CC2)c1,71%
12,O=C(c1ccc(F)cc1)N1c2ncnn2C2(CCCCC2)[C@@H]2CCCC[C@@H]21,82%
13,CC1CCN(S(=O)(=O)c2ccc3c(c2)N(CC(=O)NCCN(C)C)C(=O)CO3)CC1,76%
14,Cc1ccc(N2CCN(C(=O)C3CCN(c4ncnc5c4nc4n5CCCCC4)CC3)CC2)c(C)c1,55%
15,COc1ccc(CNC(=O)Cn2c(=O)oc3cc(S(=O)(=O)N4CCCC4)ccc32)cc1,91%
16,Cc1ccc(Cl)cc1N(C)C(=O)c1noc2c1CCCCC2,65%
17,CCOC(=O)N1CCc2c(sc(NCc3sccc3C)c2C(=O)Nc2cc(Cl)ccc2OC)C1,80%
18,CCc1ccc(NCc2cc3ccc(OC)cc3n(CC(=O)Nc3ccccc3C)c2=O)cc1,84%
19,COc1cccc(OCc2nc3ccccc3n2Cc2ccccc2)c1,86%
20,CSc1nnc2n(-c3cccc(C)c3)c(=O)c3c4c(sc3n12)CCCC4,79%
